Reference: article PMC11006913

Legend:
ALX4 [1] = target: ALX4 (Homo sapiens, UniProt Q9H161 200-286); assay: PBM; 200 nM protein, PBS; settings: dsDNA, one strand shown
ALX4 [2] = target: ALX4 (Homo sapiens, UniProt Q9H161 200-286, Q225E); assay: PBM; 200 nM protein, PBS; settings: dsDNA, one strand shown
Sequence of ALX4 (Homo sapiens, UniProt Q9H161 200-286, Q225E) (Q9H161 200-286 Q225E): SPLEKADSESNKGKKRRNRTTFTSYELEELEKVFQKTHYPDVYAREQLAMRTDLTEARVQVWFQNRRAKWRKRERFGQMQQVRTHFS

Sequence of ALX4 (Homo sapiens, UniProt Q9H161 200-286) (Q9H161 200-286): as the sequence (Q9H161 200-286 Q225E) above, with E26Q counted along it

Row | Sequence | binding signal (ALX4 [1]) | binding signal (ALX4 [2])
1 | CCTAGGAC | 7.82 upbm affinity estimate (log intensity, higher = more binding, comparable within an allelic series) | 8.1 upbm affinity estimate (log intensity, higher = more binding, comparable within an allelic series)
2 | CCTAGAGA | 8.06 upbm affinity estimate (log intensity, higher = more binding, comparable within an allelic series) | 8.18 upbm affinity estimate (log intensity, higher = more binding, comparable within an allelic series)
3 | CCCGGAAG | 7.9 upbm affinity estimate (log intensity, higher = more binding, comparable within an allelic series) | 8.04 upbm affinity estimate (log intensity, higher = more binding, comparable within an allelic series)
4 | TCCGATAA | 10.1 upbm affinity estimate (log intensity, higher = more binding, comparable within an allelic series) | 9.41 upbm affinity estimate (log intensity, higher = more binding, comparable within an allelic series)
5 | ACGCGGGA | 8.23 upbm affinity estimate (log intensity, higher = more binding, comparable within an allelic series) | 8.27 upbm affinity estimate (log intensity, higher = more binding, comparable within an allelic series)
6 | ACCTCCTC | 8.28 upbm affinity estimate (log intensity, higher = more binding, comparable within an allelic series) | 8.12 upbm affinity estimate (log intensity, higher = more binding, comparable within an allelic series)
7 | AATGGATA | 10.2 upbm affinity estimate (log intensity, higher = more binding, comparable within an allelic series) | 9.39 upbm affinity estimate (log intensity, higher = more binding, comparable within an allelic series)
8 | TCAATGAA | 10.1 upbm affinity estimate (log intensity, higher = more binding, comparable within an allelic series) | 9.63 upbm affinity estimate (log intensity, higher = more binding, comparable within an allelic series)
9 | CGGCGGGC | 8.42 upbm affinity estimate (log intensity, higher = more binding, comparable within an allelic series) | 8.3 upbm affinity estimate (log intensity, higher = more binding, comparable within an allelic series)
10 | CTATAATA | 11.6 upbm affinity estimate (log intensity, higher = more binding, comparable within an allelic series) | 10.8 upbm affinity estimate (log intensity, higher = more binding, comparable within an allelic series)
11 | CGCCCTTC | 8.03 upbm affinity estimate (log intensity, higher = more binding, comparable within an allelic series) | 8.24 upbm affinity estimate (log intensity, higher = more binding, comparable within an allelic series)
12 | CCCCTCTC | 8.15 upbm affinity estimate (log intensity, higher = more binding, comparable within an allelic series) | 8.2 upbm affinity estimate (log intensity, higher = more binding, comparable within an allelic series)
13 | GCATTTGA | 9.56 upbm affinity estimate (log intensity, higher = more binding, comparable within an allelic series) | 9.16 upbm affinity estimate (log intensity, higher = more binding, comparable within an allelic series)
14 | CAGTCGCC | 8.23 upbm affinity estimate (log intensity, higher = more binding, comparable within an allelic series) | 8.19 upbm affinity estimate (log intensity, higher = more binding, comparable within an allelic series)
15 | GGAAGCCA | 8.23 upbm affinity estimate (log intensity, higher = more binding, comparable within an allelic series) | 8.17 upbm affinity estimate (log intensity, higher = more binding, comparable within an allelic series)
16 | GAGAGGCA | 8.02 upbm affinity estimate (log intensity, higher = more binding, comparable within an allelic series) | 8.16 upbm affinity estimate (log intensity, higher = more binding, comparable within an allelic series)
